Shown are actives, neighbours in structure and some others; about 2.3% of the full set was active somewhere.
USP1 inh = USP1/UAF1 (human) deubiquitinase inhibition. O94782. recombinant USP1/UAF1, Ub-Rhodamine cleavage fluorescence. Potency, µM (doses to about 57.1 µM), without a hit: top-dose activity change, negative = inhibition, actives largely listed as inhibitors. 0.23% of 390,000 active. AID 743255; note: potency is the fitted concentration of half-maximal effect; nearly all actives have a fitted effect of over 60% in size
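High-throughput fluorogenic screen: 1nM USP1/UAF1 complex, Ub-Rho substrate 150nM final, 50mM HEPES pH 7.8 with 0.5mM EDTA, 0.1 mg/ml BSA, 1mM TCEP and 0.01% Tween-20.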
Tau fluor counter = counter-screen for tau fibril formation inhibitors; AID 1463; 0.93% of 280,000 active; tau K18 P301L Alexa594 fluorescence, heparin fibrillization; Potency, µM (series often up to 57.7 µM), for inactives: top-dose activity change, negative = decrease; note: potency is the fitted concentration of half-maximal effect; nearly all actives have a fitted effect of over 55% in size
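Human K18 P301L tau (15 uM unlabeled plus 0.24 uM Alexa 594-labeled, final) in 100 mM sodium acetate pH 7 was mixed with compound and 20 uM heparin and incubated 6 hr at 37 C.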
Tau FP inhib = inhibitors of human tau fibril formation; Potency, µM (doses to about 57.7 µM), for inactives: at the top dose activity, negative = inhibition, usual class: inhibitors; 0.39% of 280,000 active; P10636; K18 P301L tau heparin fibrillization, Alexa594 FP, 6 h; note: potency is the fitted concentration of half-maximal effect; nearly all actives have a fitted effect of over 55% in size
Target sequence (P10636 561-689 P618L limits assumed): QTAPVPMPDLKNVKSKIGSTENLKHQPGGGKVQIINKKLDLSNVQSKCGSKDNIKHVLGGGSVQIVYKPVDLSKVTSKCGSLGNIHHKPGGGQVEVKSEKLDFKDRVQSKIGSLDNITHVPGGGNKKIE
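Read-out: fluorescence polarization of Alexa 594-labeled tau (0.24 uM), 555 nm excitation, 632 nm emission. Mixtures held 15 uM unlabeled K18 P301L, compound and 20 uM heparin, pH 7 acetate buffer, incubated 6 hr at 37 C.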
FBPA coupling cs = coupling enzyme interference in Giardia aldolase counter-screen. activity change, negative = inhibition, % at 58.2 µM, hits read low. 0.67% of 290,000 active. coupling enzyme system counterscreen, AmpLite Red fluorescence; in the data active = activity change below about -30%
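Compounds tested against the coupling enzymes alone at 57.5 uM final; readout was AmpLite Red fluorescence (525/598 nm) after 20 min at RT.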
Tau ThT inhib = tau fibrillization inhibition (ThT binding); recombinant tau K18 P301L (four-repeat tau fragment), heparin-induced fibrillization, ThT fluorescence; Potency, µM (highest dose often 57.4 µM), without a hit: at the top dose activity, negative = inhibition, hits mostly inhibitors; 2.1% of 270,000 active; note: potency is the fitted concentration of half-maximal effect; nearly all actives have a fitted effect of over 55% in size
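Aggregation was driven by heparin (20 uM final) acting on recombinant tau […] bearing P301L in 100 mM sodium acetate pH 7; fibrils were detected with Thioflavin T.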
* hit, by the source's call; u = inconclusive; x = no result shown; ! = a repeat was not active; [ ] = remark or other dose. Unless noted, calls come from the whole dose curve; as a rule, active = well fitted curve in the direction sought with a large enough effect; inconclusive = small, poorly fitted or top-dose-only effect, or another doubt; inactive = no such curve, though single readings can be large; an effect the other way counts as inactive or inconclusive. % is set by controls: 0 for no effect and ±100 for the full control effect.

SMILES	USP1 inh	Tau fluor counter	Tau FP inhib	FBPA coupling cs	Tau ThT inhib
CCOc1ccc(NC(=O)NCCN2CCN(c3cc(Cl)ccc3C)CC2)cc1	-26%	14µM*[quencher]	u	x	u
c1coc(-c2nc3c4c5c(sc4ncn3n2)CCCC5)c1	-17%	4%	4%	-2	-1%
Cc1ccc(C(=O)N/C(=C/c2ccco2)C(=O)NCC2CCCO2)cc1 (configuration not stated)	-11%	-2%	2%	4	-5%
CCN1C(=O)[C@H]2[C@@H]3[C@H](O)[C@H](O)CC(=O)[C@H]3CC[C@H]2C1=O	x	-1%[11.6 µM]	-3%[11.6 µM]	1	-6%[11.5 µM]
CCOc1ccc2c(c1)n([O-])c1c([n+]2=O)CCCC1	1%	-22%	u	-58*	20µM*
COC1=C2C[C@@H](C)C[C@H](OC)[C@H](O)[C@@H](C)/C=C(\C)[C@H](OC(N)=O)[C@@H](OC)/C=C\C=C(/C)C(=O)NC(=CC1=O)C2=O	x	x	x	-65*	x
Cc1ccc(NC(=O)CCC(=O)N2Cc3ccccc3Oc3ncccc32)cc1F	10%	-14%	-4%	x	2%
COc1ccc(Cl)cc1NC(=O)c1nnn(CC(=O)Nc2ccc(OC)c(OC)c2)c1N	-21%	x	x	-3	x
Cc1cc(N2CCCCC2)nc2ccc(NC(=O)c3ccc(F)cc3)cc12	-8%	16µM*[quencher]	u	x	u
COC(=O)c1cccc(NC(=S)Nc2ccc(Cl)c(Cl)c2)c1	-9%	20µM*[quencher]	u	1	5%
COc1ccc2nc3ccccc3nc2c1NC(=O)c1ccc(Cl)cc1Cl	254%	-15%	-2%	-33*	2%
Cc1noc(/C=C/c2ccccc2F)c1S(=O)(=O)N1CCC(C(=O)Nc2ccc(C#N)cc2)CC1	-24%	u	u	x	9%
Cn1ncc2c(Nc3cccc(Cl)c3)nc(Nc3cccc(Cl)c3)nc21	-18%	u	8.9µM*	-6	16%
COc1ccc(Nc2ncnc3sc(-c4ccccc4)cc23)cc1OC	0%	14µM*[quencher]	u	3	u
COc1ccc(NC(=O)C2=NN(C3CCS(=O)(=O)C3)C(=O)CC2)cn1 (configuration not stated)	-20%	-10%	2%	-42*	-4%
CCC1CCCCN1C(=O)CSc1nnc(-c2ccc(OC)c(OC)c2)o1 (configuration not stated)	-36%	-5%	-6%	x	-10%
COc1cccc(CCNC(=O)c2ccc(Cn3c(SCc4ccccc4)nc4cccnc43)cc2)c1	-10%	u	-2%	x	-19%
Cc1ccc2oc3c(c(=O)c2c1)C(c1cccc(O)c1)N(Cc1ccccc1Cl)C3=O (configuration not stated)	4%	-25%	u	x	5%
COc1ccc(OC)c(CCNC(=O)c2c3c(nc4ccccc24)C(=O)N(C2CCCCC2)C3)c1	-7%	0%	-1%	x	-12%
Cc1cc(C)cc(NC(=O)N2CCC(N3CCCCC3)CC2)c1	0%	-6%	-8%	x	-1%
O=C1C(Cl)=C(Nc2cccc(O)c2)C(=O)N1Cc1ccccc1	-25%	u	-6%	1	14µM*
Cc1ccc(CO)cc1Nc1ncnc2onc(-c3ccc(F)cc3)c12	-7%	-10%	-10%	x	-5%
COc1cc2c(cc1OC)C(=O)N(C)CC2	-18%	-22%	-8%	-2	-18%
Cc1ccc(S(=O)(=O)NNc2ccccc2)c(C)c1	-8%	-14%	u	-6	22µM*
COc1ccc(/C=N/NC(=O)c2ccc3ccccc3c2)cc1OS(=O)(=O)c1ccc(NC(C)=O)cc1	-23%	u	13µM*	4	8%
SMILES	USP1 inh	Tau fluor counter	Tau FP inhib	FBPA coupling cs	Tau ThT inhib
COc1ccccc1NC(=O)Nc1ccc(Cl)c(S(=O)(=O)Nc2ccccc2OC)c1	-6%	3.2µM*[quencher]	28µM*	-2	-6%
N#CC(C#N)=Cc1ccc(-c2ccc(S(=O)(=O)N=C(N)N)cc2)o1	u	u	8%	5	20µM*
CCOC(=O)c1c(C)oc2c1c(C=NCC1CCCO1)c(O)c1ccccc12 (configuration not stated)	-27%	-27%	-2%	-9	u
O=C(Nc1cccnc1)c1ccc(Cl)c(S(=O)(=O)N2CCCCC2)c1	-26%	x	x	1	x
CC(Oc1ccccc1)C(=O)Nc1c(C(=O)Nc2cccc(F)c2)oc2ccccc12 (configuration not stated)	-17%	u	10µM*	x	10%
O=C1c2ccccc2C(=O)N1c1cccc(-c2csc(Nc3ccc4c(c3)OCO4)n2)c1	x	7.9µM*[quencher]	u	-2	8.9µM*
CCCCC1=CC2=CC(=O)C(C)(OC(=O)CC)C(=O)C2=CN1c1ccccc1 (configuration not stated)	u	-3%[11.6 µM]	2%[11.6 µM]	1	u
CC(OC(=O)CCc1c[nH]c2ccccc12)C(=O)c1ccccc1 (configuration not stated)	-22%	11µM*[quencher]	5%	-5	u
Cc1ccsc1/C=N\NC(=O)CC(=O)NCc1ccccc1	4%	-1%	-6%	-36*	5%
O=S(=O)(Nc1c(S(=O)(=O)c2ccccc2)c2nc3ccccc3nc2n1C1CCCCC1)c1ccccc1	3.2µM*	-2%	u	-53*	u
c1cc2c3c(cccc3c1)NC1(CCCCCC1)N2	-16%	u	10%	-11	u
NS(=O)(=O)c1ccc(N/N=C/c2cn(-c3ccccc3)nc2-c2cccs2)cc1	-19%	13µM*[quencher]	-11%	0	16µM*
O=C(CN1CCCCC1)N1CCCc2ccccc21	-9%	-6%	2%	0	-5%
COc1ccc(CN2C=C3C(=O)C(C)(OC(=O)CCc4ccccc4)C(=O)C=C3C=C2c2ccc(C#N)cc2)cc1 (configuration not stated)	u	-9%[11.6 µM]	2%[11.6 µM]	-6	u
Cc1cc(C(=O)N/N=C/c2cc(N=Nc3ccccc3)ccc2O)n[nH]1	u	u	1%	-1	7.1µM*
COc1ccc(-c2nn(C)c3sc(C(=O)Nc4cc(OC)c(OC)c(OC)c4)cc23)cc1OC	-23%	2.5µM*[quencher]	u	x	u
O=C(Nc1ccc(N=Nc2ccccc2)c(NC(=O)C2CCCO2)c1)C1CCCO1 (configuration not stated)	-12%	-27%	-2%	2	14µM*
Cc1[nH]c2ccccc2c1C(=O)COC(=O)c1ccc([N+](=O)[O-])s1	-26%	11µM*[quencher]	-2%	-5	7.1µM*
COc1ccc(C=NNc2nc3ccccc3s2)cc1	1%	x	x	x	x
O=C(Nc1ccc(Br)cc1F)N1CC=C(c2c[nH]c3ccccc23)CC1	-14%	8.9µM*[quencher]	-15%	x	8.9µM*
COc1ccc(S(=O)(=O)N2Cc3ccccc3CC2C(=O)Nc2cc(Cl)ccc2Cl)cc1 (configuration not stated)	-12%	-26%	u	x	9%
CC(C)(C)N/N=C/c1cc(Cl)cc([N+](=O)[O-])c1O	-17%	-8%	5%	-3	-4%
Cn1ncc2c(Nc3ccc(Br)cc3)nc(Nc3ccc(Br)cc3)nc21	-13%	u	10µM*	-2	u

Source: PubChem BioAssay
